# Measurements reported in PubChem BioAssay (NCATS).
# “And” between values parts separate entries of the source, which are not always exact repeats. Equal values may be shown once. Records with an inconclusive call do not appear. Entries that show only a call come without a potency. The source made the active and inactive calls. Unless noted, the call rests on the fitted dose curve; in most records, active means well fitted curve in the direction sought with a large enough effect; inconclusive means small, poorly fitted or top-dose-only effect, or another doubt; inactive means no such curve, though single readings can be large; an effect the other way counts as inactive or inconclusive.
# Key:
# [1] = target: Ubiquitin carboxyl-terminal hydrolase 1 (Homo sapiens) (UniProt O94782); assay: Inhibitors of USP1/UAF1: Pilot qHTS (AID 504865); further: nearly all actives have a fitted effect of over 35% in size; further: potency means the concentration at half of the fitted maximal effect
# Summary of the method: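 Deubiquitinase activity followed as kinetic rhodamine fluorescence release from 150 nM Ub-Rho. 1 nM USP1/UAF1 with compound, after 15 min room-temperature preincubation, in HEPES pH 7.8 buffer containing TCEP, EDTA, BSA and Tween-20.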
# [2] = Validation screen for small molecules that induce genotoxicity in human embryonic kidney (HEK293T) cells expressing luciferase-tagged ELG1 (AID 493106)
# Summary of the method: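 Luminescence from an ELG1-luciferase fusion serves as the read-out, rising when genetic stress elevates ELG1 protein. HEK293T reporter cells (2,000 per well) received 23 nL compound, incubated 16 hr at 37 °C, then ONE-Glo for 30 min at room temperature.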
# [3] = target: ATPase family AAA domain-containing protein 5 (Homo sapiens) (UniProt Q96QE3); assay: Validation screen for small molecules that inhibit ELG1-dependent DNA repair in human embryonic kidney (HEK293T) cells expressing luciferase-tagged ELG1 (AID 493107);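 further: cells co-treated with the DNA-damaging agent 5-fluorouridine alongside compound; series mostly up to about 46 µM; inhibitors lower the ELG1-luciferase luminescence signal; nearly all actives have a fitted effect of over 70% in size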
# Summary of the method: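 Luminescence from ONE-Glo, developed 30 min at room temperature, served as read-out of ELG1-luciferase levels. Beforehand, reporter HEK293T cells received 5-fluorouridine plus test compound for 16 hr at 37 °C.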
# [4] = Nrf2 qHTS screen for inhibitors: Validation (AID 493153; active means well fitted inhibition curve with a large enough effect in the main read-out, with a control signal flat, not every such curve was filed as active; further: potency means the concentration at half of the fitted maximal effect); details: Potency: luciferase luminescence; viability change: measured here: cytotoxicity max response
# Summary of the method: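 Luminescence from an ARE-firefly luciferase reporter in A549 cells gives Nrf2 inhibition; an earlier CellTiter-Fluor fluorescent read flags cytotoxicity. Cells in 5% FBS OPTI-MEM received compound dilution series for 18-24 h at 37°C.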
# [5] = qHTS for Inhibitors of Cell Surface uPA Generation: Validation Assay (AID 493164)
# Summary of the method: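 RAW 264.7 cells (4000/well) were plated overnight, then exposed for 18 h at 37 C, 5% CO2 to compounds in a 7-point 1:5 titration (2.45 nM–38.3 uM final). Intracellular ATP was read by ATP-Lite luminescence.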
# [6] = target: Peptidyl-prolyl cis-trans isomerase NIMA-interacting 1 (Homo sapiens) (UniProt Q13526); assay: qHTS Validation Assay to Find Inhibitors of Pin1 (AID 504536; active means well fitted inhibition curve with a large enough effect in the polarisation, with a control signal flat, not every such curve was filed as active; the % refers to the polarisation)
# Summary of the method: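 Fluorescence polarization competition: compounds (titration) displace HiFluor-488-labeled Pin1-1b peptide from Pin1 (0.3 uM final) in pH 7.5 HEPES buffer with DTT, 10 min at room temperature; %Activity normalized to no-enzyme wells, curves fitted.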
# [7] = target: Phosphoglycerate kinase, glycosomal (Trypanosoma brucei brucei) (UniProt P07378); assay: qHTS Validation Assay to Find Inhibitors of Phosphoglycerate Kinase (AID 504547)
# Summary of the method: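 PGK activity was coupled to GAPDH (100nM final), which generates the unstable substrate 1,3-bisphosphoglycerate in-well. Reactions ran 60 minutes at room temperature in 100mM TEA pH 7.6, 5mM MgCl2, 0.01% Tween-20, then Kinase-Glo Plus luminescence was read.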
# [8] = target: phosphoglycerate mutase (Leishmania major) (UniProt Q4Q090); assay: qHTS Validation Assay to Find Inhibitors of Phosphoglycerate Mutase (AID 504548); further: series mostly up to about 58 µM
# Summary of the method: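 Lm PGAM 1.25nM final; 100 mM TEA pH 7.6, 5 mM MgCl2, 0.01% Tween-20; 45 min RT; Kinase-GloPlus, 10 min; end-point luminescence. Enzyme-free wells as negative controls.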
# [9] = qHTS for Inhibitors of ATXN expression: Validation of Cytotoxic Assay (AID 588349)
# Summary of the method: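 Read-out: ATP-based luminescence (CellTiter Glo) reflecting viability of HEK293 cells after 72 hr incubation at 37 degrees C with a concentration series of each compound.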
# [10] = qHTS for Inhibitors of ATXN expression: Validation (AID 588378); further: series mostly up to about 57 µM; nearly all actives have a fitted effect of over 75% in size
# Summary of the method: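 Luciferase luminescence (Bright-Glo) from an ATXN2-FFLuc HEK293 line after 24 h compound exposure at 37 °C, preceded by a CellTiter-Fluor fluorescence viability read. Serial dilutions of a reference ATXN2 inhibitor and a luciferase inhibitor served as controls.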
# [11] = target: Thyrotropin-releasing hormone receptor (Homo sapiens) (UniProt P34981); assay: qHTS for Small Molecule Agonists and Allosteric Enhancers of Human TRH Receptor: Validation Screen for Agonists (AID 493127;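 active means calcium activation more than 3 SD above the typical response in the agonist read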;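 further: intracellular calcium rise by fluo-8 fluorescence before TRH EC20 addition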); details: TRH receptor agonist cell assay; at 2 µM; stronger effect = higher value
# Summary of the method: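 Cells 2000/well, 10% FCS, 18 h 33.5C/5% CO2 → fluo-8 Ca dye, RT 30 min–1.5 h → FDSS baseline 10 × 1 s → compound added → 230 cycles (1 s/cycle) agonist mode. TRH controls.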
# [12] = target: Galactokinase (Homo sapiens) (UniProt P51570); assay: qHTS Validation Assay for Inhibitors of Human Galactokinase (GALK) (AID 493189)
# Summary of the method: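 Inhibition was measured as remaining ATP, detected by luciferase luminescence after a 1 h room-temperature reaction. Final conditions: 5 nM GALK, 100 uM galactose, 35 uM ATP, pH 8.0 HEPES buffer.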
# [13] = Validation screen for small molecules that induce DNA re-replication in SW480 colon adenocarcinoma cells (AID 504364)
# Summary of the method: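 250 cells/well; compound pinned in; 48 hr, 37 C, 5% CO2; Hoechst added, 40 min; nuclear fluorescence imaged, 405 ex / 500-530 em; re-replication scored as increase in high-intensity nuclei.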
# [14] = target: Estrogen receptor (Homo sapiens) (UniProt P03372); assay: qHTS assay for small molecule antagonists of estrogen receptor alpha signaling (AID 588513; active means well fitted curve in the direction sought with a large enough effect in the signal ratio, with a control signal flat, not every such curve was filed as active; the % refers to the signal ratio)
# Summary of the method: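 Antagonist mode: inhibition of 0.5 nM 17-beta-estradiol-driven beta-lactamase reporter in HEK 293 ER-alpha-UAS-bla cells, 18 h at 37C, CCF4 readout after 2 h at RT. Normalised to estradiol and DMSO; titration fitted to Hill.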
# [15] = target: Estrogen receptor (Homo sapiens) (UniProt P03372); assay: qHTS assay for small molecule agonists of estrogen receptor alpha signaling (AID 588514; calls by dose curve; further: nearly all actives have a fitted effect of over 70% in size)
# Summary of the method: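 Cells were plated at 5000/well, incubated 4 hrs at 37 C, dosed with compound titration series, incubated 18 hrs at 37 C, loaded with CCF4 dye for 2 hrs at RT, then fluorescence was read.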
# [16] = target: Androgen receptor (Homo sapiens) (UniProt P10275); assay: qHTS assay for small molecule agonists of androgen receptor signaling (AID 588515; active means well fitted curve in the direction sought with a large enough effect in the signal ratio, with a control signal flat; the % refers to the signal ratio); details: AR-UAS-bla HEK293, beta-lactamase ratio, agonist 16 h; stronger effect = higher value
# Summary of the method: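 EC50 and efficacy came from Hill fits of titrations (up to 92 uM) normalized to 30 nM R1881 as 100% and DMSO as 0%. Compound exposure was 16 h at 37 C on AR-UAS-bla HEK293 cells, with a 405/460/530 nm CCF4 fluorescence read.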
# [17] = target: Androgen receptor (Homo sapiens) (UniProt P10275); assay: qHTS assay for small molecule antagonists of androgen receptor signaling (AID 588516; active means well fitted curve in the direction sought with a large enough effect in the signal ratio, with a control signal flat, not every such curve was filed as active; the % refers to the signal ratio)
# Summary of the method: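 Antagonist mode: inhibition of R1881-stimulated (10 nM final) bla reporter in GeneBLAzer AR HEK 293 cells, 16 h at 37C, compounds titrated. IC50 and efficacy from Hill-equation fits of 405/460–530 nm FRET ratios.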
# [18] = target: Bile acid receptor (Homo sapiens) (UniProt Q96RI1); assay: qHTS assay for small molecule antagonists of farnesoid X receptor signaling (AID 588526; calls by dose curve)
# Summary of the method: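 Antagonist mode: titrated compounds tested against chenodeoxycholic acid stimulation (normalized to 50 uM CDCA and DMSO) in GeneBLAzer HEK293T cells for 16 h. Beta-lactamase read by CCF4 fluorescence; IC50 from Hill fits.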
# [19] = target: Glucocorticoid receptor (Homo sapiens) (UniProt P04150); assay: qHTS assay for small molecule agonists of glucocorticoid receptor signaling (AID 588532; active means well fitted curve in the direction sought with a large enough effect in the signal ratio, with a control signal flat; the % refers to the signal ratio); details: HeLa MMTV-bla, beta-lactamase ratio, agonist, 18 h; stronger effect = higher value; percent of dexamethasone control, DMSO zero
# Summary of the method: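 MMTV-bla HeLa beta-lactamase reporter cells in 1% charcoal/dextran FBS medium, compounds up to 92 uM for 18 h at 37 C, CCF4 readout; normalized to 0.1 uM dexamethasone (100%), EC50 and efficacy from Hill fits.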
# [20] = target: Glucocorticoid receptor (Homo sapiens) (UniProt P04150); assay: qHTS assay for small molecule antagonists of glucocorticoid receptor signaling (AID 588533; active means well fitted inhibition curve with a large enough effect in the signal ratio, with a control signal flat, not every such curve was filed as active; the % refers to the signal ratio;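 further: cells stimulated with 2 nM dexamethasone as agonist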)
# Summary of the method: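 Antagonist-mode qHTS: compound titrations added to GRE-bla HeLa cells, then dexamethasone 2 nM final; 18 h, 37 C. CCF4 FRET fluorescence normalized to dexamethasone and DMSO; IC50 from Hill fit.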
# Chain of Estrogen receptor (Homo sapiens) (P03372 whole entry, looked up): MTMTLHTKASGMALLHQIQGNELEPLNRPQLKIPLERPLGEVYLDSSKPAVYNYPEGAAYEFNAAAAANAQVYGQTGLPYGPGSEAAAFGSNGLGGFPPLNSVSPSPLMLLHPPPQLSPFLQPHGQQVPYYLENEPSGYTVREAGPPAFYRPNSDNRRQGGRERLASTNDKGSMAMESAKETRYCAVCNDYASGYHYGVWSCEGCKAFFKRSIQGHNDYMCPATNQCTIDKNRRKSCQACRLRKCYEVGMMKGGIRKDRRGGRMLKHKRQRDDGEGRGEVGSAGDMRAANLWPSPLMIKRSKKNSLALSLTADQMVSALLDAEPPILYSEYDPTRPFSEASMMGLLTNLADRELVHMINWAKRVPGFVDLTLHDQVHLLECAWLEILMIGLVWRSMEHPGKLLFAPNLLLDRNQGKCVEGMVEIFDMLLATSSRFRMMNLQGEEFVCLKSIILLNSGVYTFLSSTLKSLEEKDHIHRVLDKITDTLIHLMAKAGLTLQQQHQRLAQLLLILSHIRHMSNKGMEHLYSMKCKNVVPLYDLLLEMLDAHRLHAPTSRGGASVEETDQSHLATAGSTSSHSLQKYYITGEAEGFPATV
# Chain of ATPase family AAA domain-containing protein 5 (Homo sapiens) (Q96QE3 whole entry, looked up, the tested form may be a part): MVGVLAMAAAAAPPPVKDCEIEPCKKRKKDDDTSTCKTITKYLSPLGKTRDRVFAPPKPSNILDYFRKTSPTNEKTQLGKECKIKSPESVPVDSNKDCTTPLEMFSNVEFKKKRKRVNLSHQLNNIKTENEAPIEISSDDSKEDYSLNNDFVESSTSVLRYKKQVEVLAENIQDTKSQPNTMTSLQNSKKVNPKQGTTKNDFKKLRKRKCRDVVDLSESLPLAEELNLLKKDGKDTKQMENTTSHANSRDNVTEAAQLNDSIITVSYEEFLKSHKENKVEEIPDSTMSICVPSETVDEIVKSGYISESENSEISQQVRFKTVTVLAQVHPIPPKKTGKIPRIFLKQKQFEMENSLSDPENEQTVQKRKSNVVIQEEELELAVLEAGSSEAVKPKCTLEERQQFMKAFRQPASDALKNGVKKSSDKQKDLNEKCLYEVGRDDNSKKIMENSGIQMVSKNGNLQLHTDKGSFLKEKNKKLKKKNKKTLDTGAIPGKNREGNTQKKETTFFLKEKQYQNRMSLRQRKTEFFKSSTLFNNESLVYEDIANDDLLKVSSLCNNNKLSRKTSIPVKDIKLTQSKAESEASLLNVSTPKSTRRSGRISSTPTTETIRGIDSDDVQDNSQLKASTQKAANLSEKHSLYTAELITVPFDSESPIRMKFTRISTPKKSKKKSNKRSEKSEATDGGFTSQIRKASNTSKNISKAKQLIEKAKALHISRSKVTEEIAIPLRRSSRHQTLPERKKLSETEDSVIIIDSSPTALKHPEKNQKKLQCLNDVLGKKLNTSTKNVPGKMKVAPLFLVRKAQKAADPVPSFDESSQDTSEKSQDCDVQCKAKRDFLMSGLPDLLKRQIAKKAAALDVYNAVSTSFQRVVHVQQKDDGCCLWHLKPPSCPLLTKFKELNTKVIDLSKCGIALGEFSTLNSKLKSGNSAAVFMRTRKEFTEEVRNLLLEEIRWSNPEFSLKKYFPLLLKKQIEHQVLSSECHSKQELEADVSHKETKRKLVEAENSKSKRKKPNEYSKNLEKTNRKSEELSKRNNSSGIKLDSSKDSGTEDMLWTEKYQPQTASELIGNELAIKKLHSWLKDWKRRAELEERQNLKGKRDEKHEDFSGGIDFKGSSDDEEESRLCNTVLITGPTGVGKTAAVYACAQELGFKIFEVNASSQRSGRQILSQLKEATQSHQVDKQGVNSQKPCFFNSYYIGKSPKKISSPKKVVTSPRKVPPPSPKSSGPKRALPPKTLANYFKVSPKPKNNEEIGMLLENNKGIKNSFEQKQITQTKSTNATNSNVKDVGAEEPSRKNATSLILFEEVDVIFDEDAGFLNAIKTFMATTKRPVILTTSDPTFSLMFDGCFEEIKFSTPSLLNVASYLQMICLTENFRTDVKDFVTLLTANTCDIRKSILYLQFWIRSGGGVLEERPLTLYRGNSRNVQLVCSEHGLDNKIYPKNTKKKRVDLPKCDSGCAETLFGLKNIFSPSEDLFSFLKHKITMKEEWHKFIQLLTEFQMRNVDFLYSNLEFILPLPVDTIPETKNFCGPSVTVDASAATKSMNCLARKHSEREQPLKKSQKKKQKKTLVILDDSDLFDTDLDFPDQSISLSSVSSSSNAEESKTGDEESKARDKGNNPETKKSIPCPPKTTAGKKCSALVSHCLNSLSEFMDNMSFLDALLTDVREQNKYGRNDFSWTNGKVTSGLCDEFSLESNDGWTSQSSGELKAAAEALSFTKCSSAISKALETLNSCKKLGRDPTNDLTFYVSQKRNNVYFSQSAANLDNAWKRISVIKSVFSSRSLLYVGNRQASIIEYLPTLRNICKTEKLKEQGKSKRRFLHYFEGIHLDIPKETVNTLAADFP
# Chain of Ubiquitin carboxyl-terminal hydrolase 1 (Homo sapiens) (O94782 whole entry, looked up): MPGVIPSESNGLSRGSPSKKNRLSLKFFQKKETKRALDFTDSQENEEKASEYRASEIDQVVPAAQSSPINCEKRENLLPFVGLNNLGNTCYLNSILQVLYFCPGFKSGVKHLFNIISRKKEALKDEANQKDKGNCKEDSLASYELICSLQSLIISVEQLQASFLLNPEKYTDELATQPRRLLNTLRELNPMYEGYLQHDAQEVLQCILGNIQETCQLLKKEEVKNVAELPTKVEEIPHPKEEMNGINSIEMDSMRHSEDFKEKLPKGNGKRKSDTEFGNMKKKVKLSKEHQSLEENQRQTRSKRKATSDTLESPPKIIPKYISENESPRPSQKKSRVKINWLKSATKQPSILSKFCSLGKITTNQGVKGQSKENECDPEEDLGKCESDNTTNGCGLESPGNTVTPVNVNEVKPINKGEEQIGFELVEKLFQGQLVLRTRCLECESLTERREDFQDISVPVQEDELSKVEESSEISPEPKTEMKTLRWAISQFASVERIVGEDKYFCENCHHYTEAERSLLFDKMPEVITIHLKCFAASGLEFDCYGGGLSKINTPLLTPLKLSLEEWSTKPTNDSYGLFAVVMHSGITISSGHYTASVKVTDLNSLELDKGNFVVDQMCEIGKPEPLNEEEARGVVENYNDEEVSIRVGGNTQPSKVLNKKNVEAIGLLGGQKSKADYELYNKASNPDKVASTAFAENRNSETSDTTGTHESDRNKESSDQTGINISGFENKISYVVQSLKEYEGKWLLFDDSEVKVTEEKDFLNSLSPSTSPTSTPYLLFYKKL
# Chain of phosphoglycerate mutase (Leishmania major) (Q4Q090 1-553): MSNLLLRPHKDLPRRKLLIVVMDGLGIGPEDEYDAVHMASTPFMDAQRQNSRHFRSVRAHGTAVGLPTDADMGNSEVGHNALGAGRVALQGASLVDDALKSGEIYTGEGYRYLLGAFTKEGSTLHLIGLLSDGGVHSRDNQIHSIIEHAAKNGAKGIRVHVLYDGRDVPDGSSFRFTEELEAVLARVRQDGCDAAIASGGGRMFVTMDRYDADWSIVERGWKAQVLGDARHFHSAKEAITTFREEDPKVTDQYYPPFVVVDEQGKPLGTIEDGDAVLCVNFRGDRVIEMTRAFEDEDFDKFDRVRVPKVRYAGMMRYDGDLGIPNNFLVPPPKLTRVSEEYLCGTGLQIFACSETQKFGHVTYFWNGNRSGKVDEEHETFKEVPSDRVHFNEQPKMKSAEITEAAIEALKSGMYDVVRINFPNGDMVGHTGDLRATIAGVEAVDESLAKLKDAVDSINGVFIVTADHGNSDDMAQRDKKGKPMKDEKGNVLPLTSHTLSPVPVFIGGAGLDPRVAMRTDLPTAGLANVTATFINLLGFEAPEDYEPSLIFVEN
# Chain of Peptidyl-prolyl cis-trans isomerase NIMA-interacting 1 (Homo sapiens) (Q13526 whole entry, looked up): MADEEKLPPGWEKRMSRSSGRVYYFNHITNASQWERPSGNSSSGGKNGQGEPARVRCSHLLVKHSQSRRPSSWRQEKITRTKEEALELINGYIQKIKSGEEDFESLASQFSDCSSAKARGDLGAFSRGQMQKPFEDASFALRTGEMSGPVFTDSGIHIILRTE
# Chain of Phosphoglycerate kinase, glycosomal (Trypanosoma brucei brucei) (P07378 whole entry, looked up): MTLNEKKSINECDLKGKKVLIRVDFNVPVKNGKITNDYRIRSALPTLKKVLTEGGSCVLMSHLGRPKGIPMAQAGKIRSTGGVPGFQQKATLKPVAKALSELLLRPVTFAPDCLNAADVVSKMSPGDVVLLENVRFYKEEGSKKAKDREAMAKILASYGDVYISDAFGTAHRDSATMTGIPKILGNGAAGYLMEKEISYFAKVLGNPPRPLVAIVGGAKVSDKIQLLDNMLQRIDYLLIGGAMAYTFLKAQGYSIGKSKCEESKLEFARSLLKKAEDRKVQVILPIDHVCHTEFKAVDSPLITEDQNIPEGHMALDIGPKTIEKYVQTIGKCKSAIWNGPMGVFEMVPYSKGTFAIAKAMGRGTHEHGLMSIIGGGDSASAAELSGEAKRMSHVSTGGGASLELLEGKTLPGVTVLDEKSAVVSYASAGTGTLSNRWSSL
# Chain of Thyrotropin-releasing hormone receptor (Homo sapiens) (P34981 whole entry, looked up): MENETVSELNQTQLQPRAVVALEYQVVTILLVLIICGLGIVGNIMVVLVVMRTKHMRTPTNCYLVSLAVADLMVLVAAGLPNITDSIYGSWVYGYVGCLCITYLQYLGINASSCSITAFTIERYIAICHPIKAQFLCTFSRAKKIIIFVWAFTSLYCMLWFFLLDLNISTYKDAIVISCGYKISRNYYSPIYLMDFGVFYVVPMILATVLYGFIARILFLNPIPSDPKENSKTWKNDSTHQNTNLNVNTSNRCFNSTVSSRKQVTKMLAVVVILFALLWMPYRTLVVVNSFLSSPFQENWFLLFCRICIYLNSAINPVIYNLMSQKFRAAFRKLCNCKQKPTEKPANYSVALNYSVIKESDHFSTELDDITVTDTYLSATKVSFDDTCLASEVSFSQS
compound,measurement,setting,value
Cc1cccc(C)c1NC(=O)CN1CCCCCC1,Potency,[1],inactive
Cc1cc(NS(=O)(=O)c2ccc(N)cc2)nc(C)n1,Potency,[1],inactive
Cc1c(-c2ccccc2)oc2c(C(=O)OCCN3CCCCC3)cccc2c1=O,Potency,[1],inactive
CC(C)(C)NC[C@H](O)COc1nsnc1N1CCOCC1,outcome,[2],inactive
same,outcome,[3],inactive
same,Potency,[4],inactive
same,viability change,[4],2.77%
same,outcome,[5],inactive
same,outcome,[6],inactive
same,outcome,[7],inactive
same,outcome,[8],inactive
same,outcome,[9],inactive
same,outcome,[10],inactive
O=C(Oc1cccc2cccnc12)c1ccccc1,Potency,[1],inactive
CC1(COc2ccc(CC3SC(=O)NC3=O)cc2)CCCCC1 (stereo not given),Potency,[1],20 µM (active)
CCOc1cc(OCC)c(C(=O)CCC(=O)O)cc1OCC,Potency,[1],inactive
N=C(N)N1CCc2ccccc2C1,Potency,[1],inactive
Cc1cc(-c2ccccc2)nnc1NCCN1CCOCC1,Potency,[1],inactive
CN=C(N)NCCC[C@H](N)C(=O)O,outcome,[2],inactive
same,outcome,[3],inactive
same,Potency,[4],inactive
same,viability change,[4],2.51%
same,outcome,[5],inactive
same,outcome,[6],inactive
same,outcome,[7],inactive
same,outcome,[8],inactive
same,Potency,[1],inactive
same,outcome,[9],inactive
same,outcome,[10],inactive
COc1ccc2c(c1)c1c3n2CCN(C)C3=NCC1,Potency,[1],inactive
COc1ccc(CN(CCN(C)C)c2ncccn2)cc1,Potency,[1],inactive
CC(=O)OC[C@H]1O[C@@H](n2ncc(=O)[nH]c2=O)[C@H](OC(C)=O)[C@@H]1OC(C)=O,Potency,[1],inactive
O=C(O)C1(C(=O)O)CCC1.[NH2-].[NH2-].[Pt+2],Potency,[1],inactive
NCc1ccccc1Sc1ccccc1CO,Potency,[1],inactive
CCNC(=O)/C=C/c1cccc(Br)c1,Potency,[1],inactive
CCOC(=O)[C@H](CCc1ccccc1)N[C@@H](C)C(=O)N1[C@H](C(=O)O)C[C@H]2CCCC[C@@H]21,outcome,[2],inactive
same,outcome,[3],inactive
same,Potency,[4],inactive
same,viability change,[4],-5.88%
same,outcome,[5],inactive
same,outcome,[6],inactive
same,outcome,[7],inactive
same,outcome,[8],inactive
same,Potency,[1],inactive
same,outcome,[9],inactive
same,outcome,[10],inactive
O=C(O)CCNC(=O)c1ccccc1,Potency,[1],inactive
O=C(NCCc1c[nH]c2ccccc12)c1cccnc1,Potency,[1],inactive
CC[N+](C)(CC)CCOC(=O)C(O)(c1ccccc1)C1CCCCC1 (stereo not given),Potency,[1],inactive
Clc1cccc(C(c2ccc3nc[nH]c3c2)n2ccnc2)c1 (stereo not given),Potency,[1],inactive
CCCCCN=C(N)N/N=C/c1c[nH]c2ccc(OC)cc12,Potency,[1],inactive
COc1cc(O)c(C(=O)c2ccccc2)cc1S(=O)(=O)O,Potency,[1],inactive
O=C(Nc1cccc(C2=NCCN2)c1)Nc1cccc(C2=NCCN2)c1,Potency,[1],inactive
CC(=O)Nc1ccc(OCC(O)CNC(C)C)cc1 (stereo not given),Potency,[1],inactive
c1ccc(-c2nc[nH]c2-c2ccccc2)cc1,Potency,[1],inactive
O=C(O)CCc1nc2ccccc2[nH]1,Potency,[1],inactive
CN1CCN(C2=Nc3cc(F)ccc3Cc3ccccc32)CC1,Potency,[1],inactive
O=C(O)CCC(=O)Nc1ccc(S(=O)(=O)Nc2nccs2)cc1,Potency,[1],inactive
CCN(CC)CCNC(=O)COc1ccc(OC)cc1,Potency,[1],inactive
CC(=O)OCC1=C(C(=O)O)N2C(=O)[C@@H](NC(=O)CSc3ccncc3)[C@H]2SC1,activation,[11],0.5% (inactive)
same,outcome,[12],inactive
same,outcome,[13],inactive
Nc1nc(-c2ccccc2)c(Br)c(=O)[nH]1,Potency,[1],inactive
CCCCNc1ccc(C(=O)OCCOCCOCCOCCOCCOCCOCCOCCOCCOC)cc1,Potency,[1],inactive
NC(N)=NCc1cccc(I)c1,outcome,[2],inactive
same,outcome,[3],inactive
same,activation,[11],-0.0625% (inactive)
same,Potency,[4],20.6 µM (active)
same,viability change,[4],2.28%
same,outcome,[5],inactive
same,outcome,[12],inactive
same,outcome,[13],inactive
same,outcome,[6],inactive
same,outcome,[7],inactive
same,outcome,[8],inactive
same,Potency,[1],inactive
same,outcome,[9],inactive
same,outcome,[10],inactive
CC(C)NCC(O)c1ccc2ccccc2c1 (stereo not given),Potency,[1],inactive
CCN(CC)CCNC(=O)c1cc(Br)c(N)cc1OC,Potency,[1],inactive
CN(C)CCN1C(=O)c2ccccc2N(C)c2ccccc21,Potency,[1],inactive
C=CCN1CCc2nc(N)sc2CC1,Potency,[1],inactive
CCOc1ccc(NC(C)=O)cc1,Potency,[1],inactive
same,Potency,[14],inactive
same,Potency,[15],inactive
same,activation,[16],13.2% (inactive) and 14.9% (inactive)
same,Potency,[17],inactive
same,outcome,[18],inactive
same,activation,[19],0.725% (inactive)
same,outcome,[20],inactive
